# Screens (PubChem)
# Only some compounds are listed: those with a hit (about 1.2% of all), similar ones and a draw of the others.
# TcdB inh = blocks C. difficile toxin B glycohydrolase activity. P18177. inhibition, % at 9.99 µM. TcdB glycohydrolase enzymatic assay, plate reader. hit rate 0.24% among 350,000; in the data active = inhibition above about 10%
# PrP UTR inh = inhibition of PrP 5' UTR reporter expression. cell-based PrP 5' UTR mRNA reporter, plate reader. inhibition, % (no concentration beside the values). hit rate 0.35% among 340,000. AID 488862; in the data active = inhibition above about 52%; note: 0 = median of the neutral control wells
# Mtb BioA inh = inhibitors of Mycobacterium tuberculosis BioA enzyme | purified M. tuberculosis BioA enzyme, plate reader | inhibition, % at 9.99 µM | hit rate 0.096% among 360,000 | AID 602481; in the data active = inhibition above about 40%; inconclusive = no clear call, values can overlap the other calls
# PfHsp40 yeast = compounds rescuing yeast from Plasmodium falciparum HSP40 toxicity; S. cerevisiae expressing PfHsp40, growth rescue, ATP luminescence; growth rescue, % at 12.5 µM; hit rate 0.68% among 340,000; AID 504582; in the data active = growth rescue above about 28%, passing the limit was not always enough; inconclusive = no clear call, values can overlap the other calls;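 note: yeast W303a lacking pdr1 and pdr3 grown in galactose medium; growth measured after three days at 30 °C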
# FadD28 FP inh = blocks FadD28 binding to the bisubstrate probe; fluorescence polarization; inhibition, % at 12.5 µM; hit rate 0.22% among 360,000; in the data active = inhibition above about 8.5%, passing the limit was not always enough; inconclusive = no clear call, values can overlap the other calls
# Y pestis TopoI = blocks Yersinia pestis topoisomerase I activity; Y. pestis Topo-I cleavage product accumulation, plate reader; activity, % at 10 µM; hit rate 0.064% among 360,000; in the data active = activity above about 50%, passing the limit was not always enough; inconclusive = no clear call, values can overlap the other calls
# Numbers without * were called inactive; ? = inconclusive; . = no result shown; ! = repeats disagree.
SMILES,TcdB inh,PrP UTR inh,Mtb BioA inh,PfHsp40 yeast,FadD28 FP inh,Y pestis TopoI
C[C@H](CO)N1C[C@H](C)[C@H](CN(C)C(=O)Cc2cccnc2)Oc2ncc(C#CCc3ccccc3)cc2C1=O,0,.,-3,.,.,.
CCN=c1scc(-c2ccco2)n1/N=C/c1ccc(OC)c(O)c1,-3,-226,-1,3,9.4*,4
Cc1cccc(C)c1NC(=O)c1nc(S(=O)(=O)Cc2ccccc2)ncc1Cl,1,-29,1,98*,-3,11
Cc1cc(/C=C2\SC(=S)NC2=O)c(C)[nH]1,0,-26,4,0,33*,-12
Cc1nc(C)c(-c2csc(Nc3ccc(O)c(C(=O)O)c3)n2)s1,4,-41,3,1,17*,3
COc1ccc(NC(=S)N/N=C2\CC(C)(C)Oc3ccc(O)cc32)cc1,1,-3,.,39*,0,-9
CC(C)COC(=O)c1cccc2c1-c1ccccc1/C2=N\O,.,-9,0,?,-10,40
COc1ccc(C(NC(C)=O)c2ccc3cccnc3c2O)c(OC)c1 (stereo not given),.,41,-2,-1,0,-10
O=C(Cc1ccsc1)NNC(=O)c1ccccc1O,1,-5,-2,171*,-2,1
O=C(Nc1ccccc1Cl)c1ccccc1,1,-36,.,0,-1,6
CCOC(=O)c1ccc(NC(=S)N(CCN(C)C)Cc2cccs2)cc1,-1,6,.,0,10*,-7
Cc1cccc(Nc2nc(-c3ccccn3)cs2)n1,.,.,1,512*,0,-2
O=C(/C=C/c1ccccc1Cl)NCCc1ccc(F)cc1,1,-45,-1,39*,-2,3
CCOc1ccc(/C=N/NC(=O)C2(O)c3ccccc3-c3ccccc32)cc1,-10,-13,-4,1,-3,4
Cc1cc(C)c(Nc2cc(S(=O)(=O)O)c(N)c3c2C(=O)c2ccccc2C3=O)c(C)c1,.,-4,.,71*,64*,-12
O=C(NC[C@H]1CC[C@@H]2[C@@H](CN2C(=O)Cc2ccncc2)O1)C1CCOCC1,-1,.,.,.,.,.
CCCSc1nc2c(c(=O)n1-c1ccc(OCC)cc1)SCC2,.,-3,1,0,1,3
COc1c(O)cc2oc(-c3ccc(O)cc3)cc(=O)c2c1O,1,-30,0,0,0,-1
C[C@@H]1CN([C@H](C)CO)C(=O)c2cc(NS(=O)(=O)c3cn(C)cn3)ccc2O[C@@H](C)CCCCO[C@H]1CN(C)Cc1ccccc1,2,.,1,.,.,.
O=C(O)c1ccc(N/N=C/c2ccc(-c3ccccc3)cc2)cc1,1,-67,.,0,19*,8
FC(F)(F)Oc1ccc(NC(=S)Nc2ccc(OC(F)(F)F)cc2)cc1,0,-21,.,145*,-3,-5
O=C(O)Cc1ccc(N=Nc2c(O)c(C(=O)O)cc3ccccc23)cc1,-1,-15,9,-1,14*,-5
O=c1cc(-c2ccccc2)oc2cc(O)c(O)c(O)c12,5,-55,0,141*,6,-5
O=c1c2cc(Br)ccc2nc(-c2ccccc2)n1O,0,-14,0,128*,-3,6
CCN1/C(=C/C=C/c2sc3ccccc3[n+]2CC)Sc2ccccc21,.,17,1,254*,-4,-4
SMILES,TcdB inh,PrP UTR inh,Mtb BioA inh,PfHsp40 yeast,FadD28 FP inh,Y pestis TopoI
C[C@@H]1CN([C@@H](C)CO)C(=O)c2cc(NC(=O)Cc3ccccc3)ccc2O[C@@H](C)CCCCO[C@@H]1CN(C)C(=O)c1ccncc1,1,.,.,.,.,.
C=CCn1c(SCC(=O)c2ccc(OC)cc2)nnc1-c1cc2cccc(OC)c2o1,.,3,-2,-1,-2,67*
CC(=N/O)/C(=N\O)c1ccc(C)o1,.,-12,-2,242*,1,8
Cc1ccc(C(=O)NCCSCc2ccc(Cl)cc2Cl)cc1[N+](=O)[O-],1,-27,.,10,17*,13
COc1ccc(C(=O)N/N=C/c2sc3ccccc3c2O)cc1,.,10,.,262*,0,-3
Cc1cc(C=C2C(=O)c3ccccc3C2=O)c(C)n1-c1cccc(C(=O)O)c1,2,-10,6,-1,-2,-4
N#C[C@H]1[C@H](c2ccccc2C2=CCCC2)[C@@H](CO)N1C(=O)NC1CCCC1,0,.,.,.,.,.
COc1ccc(/C=C/C(=O)NCCCN2CCCCCC2)cc1,1,-7,0,-1,-5,14
CCCCCCCC/C=C\CCCCCCCC(=O)O,0,4,.,0,2,27
COc1cc(/C=N/NC(=O)c2cc(C)oc2C)ccc1O,4,-8,-2,-1,-3,1
CN1C(=O)c2cc(NC(=O)c3cscn3)ccc2OC[C@@H]2O[C@@H](CC(=O)NCC3CC3)CC[C@@H]21,.,.,-2,.,.,.
COC(=O)c1ccc(Cn2cc(C(F)(F)F)ccc2=O)cc1,-1,-23,.,1,-3,15
c1ccn2cc(-c3ccc4c(c3)OCCO4)nc2c1,3,40,.,-3,0,6
CO[C@H]1CC[C@H]2CCN(C)C(=O)[C@H](C)[C@H](OC)CN(C)C(=O)c3cccc(C#N)c3OC[C@@H]1O2,0,.,-1,.,.,.
C[C@@H]1CN([C@@H](C)CO)C(=O)c2c(c3ccccc3n2C)-c2ccccc2CO[C@H]1CN(C)Cc1cccc(F)c1,1,.,.,.,.,.
CCN1[C@@H]2Cn3c(ccc(/C=C/c4ccccc4)c3=O)[C@H]1[C@@H](C(=O)NC1Cc3ccccc3C1)[C@@H]2CO,1,.,.,.,.,.
COc1cc(/C=N\NC(=O)C2COc3ccccc3O2)cc(OC)c1O (stereo not given),-26,-7,0,-2,-3,-1
CN(C(=O)c1cccc(COc2ccc(Cl)cc2Cl)c1)c1ccccc1,.,-48,0,6,-2,51*
O=C(C[C@H]1C=C[C@@H](NC(=O)c2ccc(F)cc2)[C@@H](CO)O1)NCc1ccncn1,-7,.,-3,.,.,.
CCC(=O)N1[C@H](CO)[C@@H](c2ccccc2)C12CN(CCC(F)(F)F)C2,-1,.,.,.,.,.
CC1=C/C(=C(/c2ccc(O)c(C)c2)c2ccccc2S(=O)(=O)O)C=CC1=O,1,-12,10,1,0,4
CC(C)N(Cc1ccccc1)C(=O)CN1c2cccc3cccc(c23)S1(=O)=O,1,-3,1,70*,.,-3
CC(C)(C)OCC(O)CN1CCN(C(=O)c2ccccc2)CC1 (stereo not given),12*,-9,-2,-1,-1,2
COC(=O)C1=NN(C(=O)c2cccc(Br)c2)C(O)(c2ccc(Cl)cc2)C1 (stereo not given),1,3,2,494*,0,17
Nc1ccc(OCc2ccccc2)cc1[N+](=O)[O-],2,-38,-2,0,-1,-1
COc1ccc(-c2sc3ccc(OC)cc3c2C#Cc2cncn2C)cc1,1,10,-5,-1,1,-10
